This is part of a sample that, as a whole, favours compounds with a hit. Of some 79,000 tested, about 15% had one in any assay. Values without a mark were called inactive. Calls of active or inactive are those of the source. Cut-off read from the data, not from the text of the source: active = growth inhibition above about 70%; inactive = the rest. Where a SMILES comes first, the peptide text is derived from it. [ ]: non-standard residue; d: D form. The star is where a group is joined. Cbz = O=C(OCc1ccccc1)*; Nva = CCC[CH](N)C(=O)O
Experiments:
[1] = NCI Yeast Anticancer Drug Screen. Data for the rad50 strain (AID 155);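 note: 0% = growth of vehicle-only cultures of the same strain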; conditions: S. cerevisiae rad50 strain growth inhibition, hits give high values; at 50.0 µM unless noted
Procedure, shortened: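 Compounds were tested on a yeast strain with an engineered DNA damage repair alteration; the reported value is growth inhibition normalised to vehicle treatment.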

[2] = NCI Yeast Anticancer Drug Screen. Data for the mec2-1 strain (AID 157); conditions: S. cerevisiae mec2-1 strain, hits give high values; at 50.0 µM unless noted
Procedure, shortened: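 Strain: mec2-1 (DNA repair/cell cycle alteration). Compound exposure, then growth measured; inhibition expressed relative to vehicle.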

[3] = NCI Yeast Anticancer Drug Screen. Data for the sgs1 mgt1 strain (AID 161);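 note: 0% = growth of cultures given vehicle only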; conditions: S. cerevisiae sgs1 mgt1 strain, hits give high values; at 50.0 µM unless noted
Procedure, shortened: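 Inhibition of yeast growth, normalised to vehicle-treated controls, is reported for a strain bearing genetic alterations in DNA damage repair.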

[4] = NCI Yeast Anticancer Drug Screen. Data for the cln2 rad14 strain (AID 165);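 note: 0% = growth equal to vehicle treated cultures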; conditions: S. cerevisiae cln2 rad14 strain, hits give high values; at 50.0 µM unless noted
Procedure, shortened: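 Compounds are applied to the cln2 rad14 yeast strain, and growth is then compared with that of vehicle-treated cultures to give inhibition.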

[5] = NCI Yeast Anticancer Drug Screen. Data for the bub3 strain (AID 167); conditions: S. cerevisiae bub3 mutant strain, hits give high values; at 50.0 µM unless noted
Procedure, shortened: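 Growth of a checkpoint-deficient yeast mutant is measured after compound exposure. Values represent inhibition relative to vehicle.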

[6] = NCI Yeast Anticancer Drug Screen. Data for the mlh1 rad18 strain (AID 175); conditions: S. cerevisiae mlh1 rad18 strain growth inhibition, hits give high values; at 50.0 µM unless noted
Procedure, shortened: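 Read-out is yeast growth inhibition, calculated against vehicle-only controls. The compound was applied to a strain engineered with DNA damage repair alterations.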

Nc1nc(N)c(CCCCc2ccccc2)c(Cc2ccccc2)n1
growth inhibition [1]: -10.2%
growth inhibition [2]: -10.5%
growth inhibition [3]: -2%
growth inhibition [4]: -40%
growth inhibition [5]: 3.7%
growth inhibition [6]: -7.4%

C=C1C(=O)OC2CC1C(OC(C)=O)CC1(C)OC1CCC1(C)OC1CCC2(C)O (centres undefined)
growth inhibition [1]: -4.4%
growth inhibition [2]: -0.1%
growth inhibition [3]: 1.05%
growth inhibition [4]: -2.7%
growth inhibition [5]: -9.55%
growth inhibition [6]: -3.4%

COc1ccc2c(c1)[n+](=O)c(C(=O)C/C(=N/NC(=O)C[N+](C)(C)C)C(=O)Nc1cccc(C)c1C)c(C)n2O
growth inhibition [1]: -23.6%
growth inhibition [2]: -2.25%
growth inhibition [3]: -41%
growth inhibition [4]: -5.5%
growth inhibition [5]: 22.9%
growth inhibition [6]: -13.9%

S=C(NC1CCCCC1)SSSC(=S)NC1CCCCC1
growth inhibition [1]: -6.7%
growth inhibition [2]: -4.65%
growth inhibition [3]: -8.05%
growth inhibition [4]: 15.2%
growth inhibition [5]: -17.4%
growth inhibition [6]: 6.8%

C1CCN(CCC2CCNCC2)CC1
growth inhibition [1]: -5.4%
growth inhibition [2]: -18.3%
growth inhibition [3]: -12.1%
growth inhibition [4]: 1.8%
growth inhibition [5]: 7.65%
growth inhibition [6]: -1.6%

COC(=O)[C@]1(c2ccc(N(C)C)cc2OC)C[C@@H]2CCCN(CCc3c1[nH]c1ccccc31)C2
growth inhibition [1]: -5.8%
growth inhibition [2]: -4.35%
growth inhibition [3]: -11.5%
growth inhibition [4]: 18.4%
growth inhibition [5]: -0.65%
growth inhibition [6]: 21.6%

O=c1c2cncnc2sc2nc3ccccc3n12
growth inhibition [1]: 16.1%
growth inhibition [2]: -9.55%
growth inhibition [3]: 28.3%
growth inhibition [4]: 11.9%
growth inhibition [5]: 15.3%
growth inhibition [6]: 23.4%

CC(=O)Nc1c(N)c2ccccc2c2ccccc12
growth inhibition [1]: -4.2%
growth inhibition [2]: -13.9%
growth inhibition [3]: -22.7%
growth inhibition [4]: 1.75%
growth inhibition [5]: -4.5%
growth inhibition [6]: -12.2%

Cc1ccc(/C=C(/c2ccccc2)C(CC(=O)O)C(=O)O)cc1 (centres undefined)
growth inhibition [1]: -4.75%
growth inhibition [2]: -11.3%
growth inhibition [3]: -6.85%
growth inhibition [4]: -44.7%
growth inhibition [5]: -6.35%
growth inhibition [6]: -14.5%

CC1CC(=O)c2c(ccc3c2C(=O)c2cccc(O)c2C3=O)C1 (centres undefined)
growth inhibition [1]: -3.55%
growth inhibition [2]: -0.45%
growth inhibition [3]: 40.2%
growth inhibition [4]: 24.8%
growth inhibition [5]: -1.05%
growth inhibition [6]: 52.8%

CCCC(NC(=O)OCc1ccccc1)C(=O)NC(CC(C)C)C(N)=O (centres undefined) (Cbz-[Nva]-Leu-NH2; configuration not given here)
growth inhibition [1]: 12.9%
growth inhibition [2]: 2.35%
growth inhibition [3]: 5%
growth inhibition [4]: 22.2%
growth inhibition [5]: 6.55%
growth inhibition [6]: 5.15%

NCCS(=O)(=O)O
growth inhibition [1]: 1.8%
growth inhibition [2]: 8.7%
growth inhibition [3]: 7.7%
growth inhibition [4]: 19.8%
growth inhibition [5]: -5.6%
growth inhibition [6]: -6.95%

CN(C)c1ccc(/C=C2\C(=O)/C(=C\c3ccc(N(C)C)cc3)c3ccccc32)cc1
growth inhibition [1]: 2.95%
growth inhibition [2]: -4.25%
growth inhibition [3]: -13.8%
growth inhibition [4]: -12.5%
growth inhibition [5]: 1.05%
growth inhibition [6]: 2.95%

O=[N+]([O-])c1cnccc1/C=C\c1ccccc1
growth inhibition [1]: 4.5%
growth inhibition [2]: 3.15%
growth inhibition [3]: -2.1%
growth inhibition [4]: -35.9%
growth inhibition [5]: -5.7%
growth inhibition [6]: 12%

COc1ccc(NC(=O)CC/C(CC(=O)c2ccco2)=N/NC(=O)C(N)=O)cc1
growth inhibition [1]: -4%
growth inhibition [2]: -10.4%
growth inhibition [3]: -15.8%
growth inhibition [4]: -7.15%
growth inhibition [5]: -14.1%
growth inhibition [6]: -18.1%

CC(C)(Oc1ccc(C(=O)c2ccc(Cl)cc2)cc1Cl)C(=O)N1CCN(c2ccccc2)CC1
growth inhibition [1]: 2%
growth inhibition [2]: -46.1%
growth inhibition [3]: -0.85%
growth inhibition [4]: -55%
growth inhibition [5]: -9.2%
growth inhibition [6]: -5.9%

O=C(O)CCNc1ccc(Cl)cc1[N+](=O)[O-]
growth inhibition [1]: 25.8%
growth inhibition [2]: 26.8%
growth inhibition [3]: 30.4%
growth inhibition [4]: 16.1%
growth inhibition [5]: 34.9%
growth inhibition [6]: 25.8%

CC(=O)O/N=C(\C(c1ccccc1)c1ccccc1)C1c2ccccc2-c2ccccc21
growth inhibition [1]: 91.3% (active)
growth inhibition [2]: 88.7% (active)
growth inhibition [3]: 96.9% (active)
growth inhibition [4]: 91.2% (active)
growth inhibition [5]: 64.8%
growth inhibition [6]: 96.2% (active)

COc1ccc(NC(=O)CC(=O)n2nc(-c3ccccc3)c(N=Nc3ccccc3C(=O)O)c2-c2ccccc2)cc1
growth inhibition [1]: -28.8%
growth inhibition [2]: -13.1%
growth inhibition [3]: -2.05%
growth inhibition [4]: 2.85%
growth inhibition [5]: 2.25%
growth inhibition [6]: -13.5%

— PubChem BioAssay (NCI)
